Many of the other results were omitted from the sample, so hits are more common in it than they were.
HT1080-NT tox – kills 2HG-producing HT-1080-NT fibrosarcoma cells. Potency, µM (series often up to 46.1 µM), for the others: at the highest dose activity, negative = less viability, actives largely listed as cytotoxic. HT-1080-NT fibrosarcoma viability, CellTiter-Glo ATP luminescence, 48 h. 360,000 tested, 1.6% active. AID 686970;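 also: NT is the 2HG producing partner of a matched IDH1 knockdown line; potency is read from the fitted curve at half-maximal effect; 0% = DMSO-treated cells and -100% = media-only wells without cells; nearly all actives have a fitted effect of over 55% in size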
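Viability of the 2HG-overproducing fibrosarcoma line after 48 hours of compound exposure at 37 degrees C was determined by luminescence with CellTiter-Glo, and concentration-effect curves were then fitted and categorized.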
HT1080 IDH1KD tx – toxicity to HT-1080 IDH1 knockdown cells (counter line); HT-1080 IDH1 knockdown viability, ATP luminescence, 48 h; Potency, µM (highest dose often 46.1 µM), for the others: at the highest dose activity, negative = toxicity, most hits filed as cytotoxic; 360,000 tested, 2% active;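 also: potency is read from the fitted curve at half-maximal effect; 0% = DMSO wells and -100% = cell-free medium wells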
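CellTiter-Glo luminescence after 48 h compound exposure at 37 degrees C of IDH1-knockdown HT-1080 cells in 5% FBS RPMI. %Activity scaled between DMSO wells and cell-free media wells, with curves fitted and assigned curve classes.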
12-LOX inh – blocks human arachidonate 12S-lipoxygenase | P18054 | purified 12hLO, xylenol orange hydroperoxide absorbance | Potency, µM (doses to about 108 µM), inactives show at the highest dose activity change, negative = inhibition, hits mostly inhibitors | 580,000 tested, 1.1% active | AID 1671190; also: potency is read from the fitted curve at half-maximal effect
Target sequence (P18054 whole entry, looked up): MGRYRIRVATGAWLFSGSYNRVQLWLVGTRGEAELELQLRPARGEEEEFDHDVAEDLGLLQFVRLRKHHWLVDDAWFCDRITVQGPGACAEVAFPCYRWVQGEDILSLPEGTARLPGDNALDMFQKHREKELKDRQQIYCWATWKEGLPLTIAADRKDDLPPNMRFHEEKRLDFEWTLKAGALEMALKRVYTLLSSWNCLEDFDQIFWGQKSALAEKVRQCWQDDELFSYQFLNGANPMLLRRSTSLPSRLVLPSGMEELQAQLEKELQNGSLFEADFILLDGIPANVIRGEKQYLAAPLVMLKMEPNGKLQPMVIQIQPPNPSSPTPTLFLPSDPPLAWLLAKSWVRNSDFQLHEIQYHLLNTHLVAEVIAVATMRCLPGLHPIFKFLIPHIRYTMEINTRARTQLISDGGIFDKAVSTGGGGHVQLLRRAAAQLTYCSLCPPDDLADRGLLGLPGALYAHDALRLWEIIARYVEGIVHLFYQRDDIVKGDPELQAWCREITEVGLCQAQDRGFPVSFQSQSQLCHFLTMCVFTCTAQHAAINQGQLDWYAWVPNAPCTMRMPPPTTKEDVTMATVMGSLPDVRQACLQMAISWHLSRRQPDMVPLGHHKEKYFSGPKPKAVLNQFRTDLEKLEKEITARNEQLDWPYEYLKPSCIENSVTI
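Purified human 12hLO (150 nM final) in 25 mM Hepes, 0.01% Triton X-100, pH 7.0 was preincubated 15 min at room temperature with compound. Then 40 uM arachidonic acid was added, 30 min. Hydroperoxide was read by Fe-XO absorbance ratio 573/405 nm.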
DT40 TDP1 no CPT – qHTS for Inhibitors of human tyrosyl-DNA phosphodiesterase 1 (TDP1): qHTS in cells in absence of CPT; Potency, µM (top dose mostly 46.2 µM), without a hit: at the highest dose activity change, negative = growth inhibition, usual class: inhibitors; DT40 Tdp1-/- hTDP1 cells, no CPT, ATP luminescence, 48 h; 420,000 tested, 15% active; also: potency is read from the fitted curve at half-maximal effect; nearly all actives have a fitted effect of over 55% in size
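Cells were dispensed at 400 per well, compounds added by pin tool, plates incubated ≥48 hr at 37 °C, then CellTiter-Glo added for 30 min at room temperature before luminescence reading. Line: DT40 Tdp1-/- complemented with hTDP1; camptothecin omitted.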
DT40 TDP1 CPT – DT40-hTDP1 cell growth loss with CPT | Potency, µM (highest dose often 46.2 µM), inactives show at the top dose activity change, negative = growth inhibition, hits mostly inhibitors | chicken DT40 Tdp1-/-;hTDP1 cells + 20 nM CPT, ATP luminescence, 48 h | 420,000 tested, 12% active; also: potency is read from the fitted curve at half-maximal effect; nearly all actives have a fitted effect of over 55% in size
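Cell growth measured by CellTiter-Glo luminescence after a minimum 48 h, 37 C compound exposure with 20 nM CPT in Tdp1-knockout DT40 cells stably expressing hTDP1, seeded 400/well; qHTS titration format.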
IL1B secr inh – blocks inflammasome-driven IL-1 beta release | THP-1 LPS/ATP IL-1B secretion, AlphaLISA, 16 h; active compounds read low | activity change, % at 57.5 µM | 360,000 tested, 4.7% active | AID 743279; in the data active = activity change below about -50%; inconclusive = mostly about -30% to -49%
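THP-1 cells pretreated 1 hr with compounds (up to 57.5 uM final), then stimulated with LPS (250 ng/mL final) plus ATP (1.25 mM final); secreted IL-1B measured by AlphaLISA after 16 hr, decreased signal indicating inhibition.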
* marks the source's active call; other numbers are inactive results; [ ] = remark or other dose. Unless noted, calls follow the shape of the dose curve; as a rule, active = well fitted curve in the direction sought with a large enough effect; inconclusive = small, poorly fitted or top-dose-only effect, or another doubt; inactive = no such curve, though single readings can be large; an effect the other way counts as inactive or inconclusive. Unless noted, % is scaled to controls: 0 for no effect and ±100 for the full control effect.

CCCCCCCCNCCS(=O)(=O)NCc1ccc(OC)cc1 was read as HT1080-NT tox -7%, HT1080 IDH1KD tx -10%, 12-LOX inh inconclusive, DT40 TDP1 no CPT inconclusive, DT40 TDP1 CPT inconclusive and IL1B secr inh -50*.
For Cn1c(CN2CCCCC2)nc2cc(NS(=O)(=O)c3ccc(Cl)cc3)ccc21 the results were HT1080-NT tox -29%, HT1080 IDH1KD tx -14%, 12-LOX inh -16%, DT40 TDP1 no CPT -22%, DT40 TDP1 CPT inconclusive and IL1B secr inh -16.
Screening CCCc1ccc(NC(=O)CC2(C(=O)O)CCCC2)cc1 returned 12-LOX inh 2%.
Cc1oc2c(c1C(=O)NC1CCN(C)CC1)CN(Cc1ccc(F)cc1)CC2 was read as 12-LOX inh -4%.
For CN(C)c1cc2c(c(N(C)C)c1)C(=O)c1ccccc1C2=O the results were HT1080-NT tox -18%, HT1080 IDH1KD tx inconclusive, 12-LOX inh 0%, DT40 TDP1 no CPT inconclusive, DT40 TDP1 CPT inconclusive and IL1B secr inh -50*.
`COc1cccc(/C=N\NC(=O)c2ccc(Cn3cc(Br)c([N+](=O)[O-])n3)o2)c1O` gave HT1080-NT tox inconclusive, HT1080 IDH1KD tx inconclusive, 12-LOX inh -16%, DT40 TDP1 no CPT 3.3µM*, DT40 TDP1 CPT inconclusive and IL1B secr inh 167.
For CCCCn1nnnc1C(c1ccccc1)N1CCN(CCN2CCOCC2)CC1 (centres undefined) the results were HT1080-NT tox -10%, HT1080 IDH1KD tx 10%, 12-LOX inh inconclusive, DT40 TDP1 no CPT -14%, DT40 TDP1 CPT 2% and IL1B secr inh 42.
Cc1cccc(-n2ncc3c(N4CCCCCC4)ncnc32)c1 was read as 12-LOX inh -23%, DT40 TDP1 no CPT 21µM* and DT40 TDP1 CPT inconclusive.
Screening O=C(Nc1cccc(C(F)(F)F)c1)C(Sc1ncnc2ccccc12)c1ccccc1 (centres undefined) returned HT1080-NT tox -16%, HT1080 IDH1KD tx -28%, 12-LOX inh -17%, DT40 TDP1 no CPT 21µM*, DT40 TDP1 CPT inconclusive and IL1B secr inh -108*.
Screening COc1ccc(Cl)cc1NC(=O)CN(C)CC(=O)NCc1cccs1 returned HT1080-NT tox 1%, HT1080 IDH1KD tx -2%, 12-LOX inh -26%, DT40 TDP1 no CPT inconclusive, DT40 TDP1 CPT inconclusive and IL1B secr inh -12.
C/C(=N\N)c1c(-c2ccccc2)c2cc(C)ccc2[nH]c1=O was read as HT1080-NT tox 13%, HT1080 IDH1KD tx 10%, 12-LOX inh 65%, DT40 TDP1 no CPT 10%, DT40 TDP1 CPT -13% and IL1B secr inh -17.
For Cc1ccc(C)n1C1C(=O)N(Cc2ccc(C(C)C)cc2)c2ccc(OC(F)(F)F)cc21 (centres undefined) the results were 12-LOX inh 16µM*.
For CCCN(CC1CCOC1)S(=O)(=O)c1ccc(F)c(C)c1 (centres undefined) the results were 12-LOX inh 40%.
For Cc1cccnc1C(NC(=O)C1CCN(Cc2ccc(Oc3ccccc3)cc2)CC1)c1ccccc1 (centres undefined) the results were HT1080-NT tox 23µM*, HT1080 IDH1KD tx 18µM*, DT40 TDP1 no CPT 18µM*, DT40 TDP1 CPT 15µM* and IL1B secr inh inconclusive.
Screening O=C(COc1ccc(C(=O)O)cc1)Nc1cccc(C(F)(F)F)c1 returned HT1080-NT tox 16%, HT1080 IDH1KD tx 18%, 12-LOX inh -18%, DT40 TDP1 no CPT -13%, DT40 TDP1 CPT -21% and IL1B secr inh 49.
Screening CC1(C)CC(NC(=O)C2CCN(S(=O)(=O)c3ccccc3)CC2)CC(C)(C)N1 returned 12-LOX inh 6%.
Screening NC(=O)c1ccccc1NC(=O)C1CCCN(c2ncnc3onc(-c4ccc(F)cc4)c23)C1 (centres undefined) returned 12-LOX inh 1%, DT40 TDP1 no CPT 15µM* and DT40 TDP1 CPT 13µM*.
Screening Cc1nn2c(nc(N3CCOCC3)c3ccccc32)c1C=C(C#N)C#N returned HT1080-NT tox 1%, HT1080 IDH1KD tx 0%, 12-LOX inh -3%, DT40 TDP1 no CPT -29%, DT40 TDP1 CPT -6% and IL1B secr inh 0.
For Cn1ccc2c(-c3cncc4ccccc34)cc3c(c21)C1CCC3C1 (centres undefined) the results were HT1080-NT tox -18%, HT1080 IDH1KD tx -28%, 12-LOX inh -9%, DT40 TDP1 no CPT 18µM*, DT40 TDP1 CPT inconclusive and IL1B secr inh 11.
O=C(NCc1ccco1)c1cnn2c(C(F)(F)F)cc(-c3cccs3)nc12 was read as HT1080-NT tox -16%, HT1080 IDH1KD tx -12%, 12-LOX inh -27%, DT40 TDP1 no CPT 21µM*, DT40 TDP1 CPT 15µM* and IL1B secr inh -16.
For CCCc1nc2ccccc2c(C(=O)OCC(=O)NC(C)(C)C)c1CC the results were 12-LOX inh -4%.
For COc1ccc(CCNC(=O)CSc2nc(Cl)nc3nc[nH]c23)cc1 the results were 12-LOX inh -5%.
`COc1ccccc1CNC(=O)C1CCN(Cc2cc3ccccc3n2Cc2cccc(C)c2)CC1` gave 12-LOX inh -30%, DT40 TDP1 no CPT 18µM* and DT40 TDP1 CPT 13µM*.
Screening COC(=O)CNC(=O)N1CCCCC1c1nc(CCOc2cccc(C)c2)no1 (centres undefined) returned 12-LOX inh 42%.
Screening CCN(CC)c1ccc(N=Cc2ccc(N(CC)CC)cc2O)cc1 returned HT1080-NT tox -2%, HT1080 IDH1KD tx 1%, 12-LOX inh inconclusive, DT40 TDP1 no CPT inconclusive, DT40 TDP1 CPT inconclusive and IL1B secr inh 29.
For Cc1ccccc1NC(=O)C1CCCN(S(=O)(=O)c2ccc3c(c2)C(C)(C)C(=O)N3C)C1 (centres undefined) the results were HT1080-NT tox -2%, HT1080 IDH1KD tx 1%, 12-LOX inh 18%, DT40 TDP1 no CPT inconclusive, DT40 TDP1 CPT 8% and IL1B secr inh -1.
`CC(=O)N1N=C(c2ccccc2O)CC1c1cccs1` (centres undefined) gave HT1080-NT tox -18%, HT1080 IDH1KD tx -14%, 12-LOX inh 14%, DT40 TDP1 no CPT 6.5µM*, DT40 TDP1 CPT inconclusive and IL1B secr inh -65*.
For COc1cccc(NC(=O)C2CCN(S(=O)(=O)c3ccc4c(c3)NC(=O)C(C)S4)CC2)c1 (centres undefined) the results were HT1080-NT tox -26%, HT1080 IDH1KD tx -17%, 12-LOX inh -6%, DT40 TDP1 no CPT 21µM*, DT40 TDP1 CPT 21µM* and IL1B secr inh 26.
`OC1(c2csc(CN3CCN(c4ccccn4)CC3)n2)CCN(Cc2ccc(F)cc2)CC1` gave 12-LOX inh 50%.

Assay outcomes from PubChem BioAssay.
